# Measurements reported in PubChem BioAssay (NCI).
# Several values for one entry are separate records, joined by “and”; a condition that tells them apart may be missing. Identical values can stand only once. The panel holds about 79,000 compounds, 15% with a hit somewhere; the sample as a whole holds those more often. A structure can be active in one record and inactive in another. Activity calls are given as the source filed them. Rule as the data show it: active = growth inhibition above about 70%; inactive = the rest.
# Experiments:
# [1] = NCI Yeast Anticancer Drug Screen. Data for the rad52 strain (AID 147);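 also: 0% = growth of vehicle-treated control cultures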; conditions: S. cerevisiae rad52 mutant growth inhibition, stronger effect = higher value
# Outline: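 Here a repair-compromised yeast strain receives each compound; its growth is then quantified and normalised to vehicle-only controls.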
# [2] = NCI Yeast Anticancer Drug Screen. Data for the wt1 strain (AID 149);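 also: 0% = growth of vehicle-treated wt1 cultures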; conditions: S. cerevisiae wt1 strain (SPY 50644) growth inhibition, stronger effect = higher value
# Outline: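 Using yeast strain wt1, compound-induced growth inhibition was determined against vehicle-treated cultures.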
# [3] = NCI Yeast Anticancer Drug Screen. Data for the rad50EPP+ strain (AID 151);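 also: 0% = growth of vehicle-treated control cultures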; conditions: S. cerevisiae rad50 mutant strain, stronger effect = higher value
# Outline: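 Read-out is yeast growth inhibition relative to vehicle; cells used were the rad50EPP+ strain.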
# [4] = NCI Yeast Anticancer Drug Screen. Data for the mgt1 strain (AID 153); conditions: S. cerevisiae mgt1 mutant growth inhibition, stronger effect = higher value
# Outline: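 Measured: inhibition of mgt1 yeast growth by compound, normalized to vehicle-treated cultures.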
# [5] = NCI Yeast Anticancer Drug Screen. Data for the rad50 strain (AID 155);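 also: 0% = growth of vehicle-only cultures of the same strain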; conditions: S. cerevisiae rad50 strain growth inhibition, stronger effect = higher value
# Outline: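 Relative growth inhibition (compound vs vehicle) was measured in yeast with a defined repair-gene alteration.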
# [6] = NCI Yeast Anticancer Drug Screen. Data for the mec2-1 strain (AID 157); conditions: S. cerevisiae mec2-1 strain, stronger effect = higher value
# Outline: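 Using mec2-1 yeast: add compound, measure growth, express inhibition versus vehicle-treated cultures.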
# [7] = NCI Yeast Anticancer Drug Screen. Data for the rad14 strain (AID 159);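 also: 0% = growth of vehicle-treated control cultures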; conditions: S. cerevisiae rad14 strain growth inhibition, stronger effect = higher value
# Outline: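 Screen for anticancer potential: a yeast strain altered in DNA damage repair is grown with compound, and reduced growth is quantified against vehicle controls.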
# [8] = NCI Yeast Anticancer Drug Screen. Data for the CLN2oe strain (AID 163);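 also: 0% = growth of vehicle-only control cultures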; conditions: S. cerevisiae CLN2oe strain, stronger effect = higher value
# Outline: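 Whole-cell yeast growth assay. A strain engineered for altered cell-cycle control received compound, and inhibition relative to vehicle-treated cultures was recorded.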
# [9] = NCI Yeast Anticancer Drug Screen. Data for the cln2 rad14 strain (AID 165);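 also: 0% = growth equal to vehicle treated cultures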; conditions: S. cerevisiae cln2 rad14 strain, stronger effect = higher value
# Outline: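 Yeast strain cln2 rad14, bearing defects in cell cycle control and DNA repair, serves as the test system; values reflect growth inhibition compared with vehicle.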
# [10] = NCI Yeast Anticancer Drug Screen. Data for the bub3 strain (AID 167); conditions: S. cerevisiae bub3 mutant strain, stronger effect = higher value
# Outline: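 Screening used yeast with an engineered genetic alteration affecting cell cycle control. Compound-exposed cultures were compared with vehicle cultures, and reduced growth was taken as inhibition.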
# [11] = NCI Yeast Anticancer Drug Screen. Data for the wt2 strain (AID 169);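 also: 0% = growth of vehicle-treated yeast cultures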; conditions: S. cerevisiae wt2 strain growth inhibition, stronger effect = higher value
# Outline: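 Treated yeast vs. vehicle-treated yeast: growth inhibition determined.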
# [12] = NCI Yeast Anticancer Drug Screen. Data for the mlh1 strain (AID 171);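 also: 0% = growth of vehicle-treated control cultures of the same strain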; conditions: S. cerevisiae mlh1 strain growth inhibition, stronger effect = higher value
# Outline: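 A yeast strain with a defined genetic lesion serves as the test organism. Cultures receive compound or vehicle, and growth is measured.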
# [13] = NCI Yeast Anticancer Drug Screen. Data for the sgs1 strain (AID 173);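 also: 0% = growth of vehicle-only control cultures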; conditions: S. cerevisiae sgs1 mutant, stronger effect = higher value
# Outline: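 A genetically defined yeast mutant is incubated with the test compound, and its growth is compared to that of the same strain given vehicle.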
# [14] = NCI Yeast Anticancer Drug Screen. Data for the mlh1 rad18 strain (AID 175); conditions: S. cerevisiae mlh1 rad18 strain growth inhibition, stronger effect = higher value
# Outline: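 Steps: expose repair-defective yeast to compound; measure growth; express inhibition against vehicle-treated controls.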
# [15] = NCI Yeast Anticancer Drug Screen. Data for the rad18 strain (AID 177); conditions: S. cerevisiae rad18 mutant growth inhibition, stronger effect = higher value
# Outline: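 Measured value is growth inhibition of a yeast strain bearing a DNA repair alteration, referenced to vehicle-treated cells.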
# [16] = NCI Yeast Anticancer Drug Screen. Data for the sgs1 mgt1 strain (AID 161);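 also: 0% = growth of cultures given vehicle only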; conditions: S. cerevisiae sgs1 mgt1 strain, stronger effect = higher value
# Outline: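 Yeast cells carrying a defined DNA-repair defect were exposed to test compounds. Growth inhibition was measured relative to vehicle-treated controls.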
# [17] = at 5.0 µM (retest, dose inferred, filed as 0.5)
# [18] = at 50.0 µM (retest, dose inferred, filed as 5.0)
structure (smiles),measurement,setting,value
COc1ccc2[nH]cc([C@@H]3C4CCC(C4)[C@H]3NCc3cccc(CN[C@H]4C5CCC(C5)[C@@H]4c4c[nH]c5ccc(OC)cc45)c3)c2c1,growth inhibition,[1]; at 1.2 µM,-28% (inactive)
same,growth inhibition,[1]; at 3.7 µM,-23% (inactive)
same,growth inhibition,[1]; at 11.0 µM,-20% (inactive)
same,growth inhibition,[1]; at 33.0 µM,22% (inactive)
same,growth inhibition,[1]; at 100.0 µM,98% (active)
same,growth inhibition,[2]; at 1.2 µM,-33% (inactive)
same,growth inhibition,[2]; at 3.7 µM,-43% (inactive)
same,growth inhibition,[2]; at 11.0 µM,-41% (inactive)
same,growth inhibition,[2]; at 33.0 µM,-8% (inactive)
same,growth inhibition,[2]; at 100.0 µM,93% (active)
same,growth inhibition,[3]; at 1.2 µM,-19% (inactive)
same,growth inhibition,[3]; at 3.7 µM,-14% (inactive)
same,growth inhibition,[3]; at 11.0 µM,-7% (inactive)
same,growth inhibition,[3]; at 33.0 µM,-23% (inactive)
same,growth inhibition,[3]; at 100.0 µM,63% (inactive)
same,growth inhibition,[4]; at 1.2 µM,-36% (inactive)
same,growth inhibition,[4]; at 3.7 µM,-47% (inactive)
same,growth inhibition,[4]; at 11.0 µM,-38% (inactive)
same,growth inhibition,[4]; at 33.0 µM,42% (inactive)
same,growth inhibition,[4]; at 100.0 µM,98% (active)
same,growth inhibition,[5]; at 1.2 µM,-36% (inactive)
same,growth inhibition,[5]; at 3.7 µM,-16% (inactive)
same,growth inhibition,[5]; [17],-15% (inactive)
same,growth inhibition,[5]; at 11.0 µM,-27% (inactive)
same,growth inhibition,[5]; at 33.0 µM,51% (inactive)
same,growth inhibition,[5]; [18],99% (active)
same,growth inhibition,[5]; at 50.0 µM,98.3% (active) and 55.8% (inactive)
same,growth inhibition,[5]; at 100.0 µM,97% (active)
same,growth inhibition,[6]; at 1.2 µM,-61% (inactive)
same,growth inhibition,[6]; at 3.7 µM,-59% (inactive)
same,growth inhibition,[6]; [17],-2% (inactive)
same,growth inhibition,[6]; at 11.0 µM,-54% (inactive)
same,growth inhibition,[6]; at 33.0 µM,26% (inactive)
same,growth inhibition,[6]; [18],99% (active)
same,growth inhibition,[6]; at 50.0 µM,99.2% (active) and 10.9% (inactive)
same,growth inhibition,[6]; at 100.0 µM,97% (active)
same,growth inhibition,[7]; at 1.2 µM,-30% (inactive)
same,growth inhibition,[7]; at 3.7 µM,-23% (inactive)
same,growth inhibition,[7]; at 11.0 µM,0% (inactive)
same,growth inhibition,[7]; at 33.0 µM,89% (active)
same,growth inhibition,[7]; at 100.0 µM,98% (active)
same,growth inhibition,[8]; at 1.2 µM,36% (inactive)
same,growth inhibition,[8]; at 3.7 µM,33% (inactive)
same,growth inhibition,[8]; at 11.0 µM,31% (inactive)
same,growth inhibition,[8]; at 33.0 µM,63% (inactive)
same,growth inhibition,[8]; at 100.0 µM,92% (active)
same,growth inhibition,[9]; [17],27% (inactive)
same,growth inhibition,[9]; [18],99% (active)
same,growth inhibition,[9]; at 50.0 µM,99.2% (active) and 77.3% (active)
same,growth inhibition,[10]; at 1.2 µM,-25% (inactive)
same,growth inhibition,[10]; at 3.7 µM,-32% (inactive)
same,growth inhibition,[10]; [17],7% (inactive)
same,growth inhibition,[10]; at 11.0 µM,-18% (inactive)
same,growth inhibition,[10]; at 33.0 µM,56% (inactive)
same,growth inhibition,[10]; [18],98% (active)
same,growth inhibition,[10]; at 50.0 µM,98.8% (active) and 35.2% (inactive)
same,growth inhibition,[10]; at 100.0 µM,98% (active)
same,growth inhibition,[11]; at 1.2 µM,-41% (inactive)
same,growth inhibition,[11]; at 3.7 µM,-42% (inactive)
same,growth inhibition,[11]; at 11.0 µM,-46% (inactive)
same,growth inhibition,[11]; at 33.0 µM,20% (inactive)
same,growth inhibition,[11]; at 100.0 µM,99% (active)
same,growth inhibition,[12]; at 1.2 µM,-68% (inactive)
same,growth inhibition,[12]; at 3.7 µM,-64% (inactive)
same,growth inhibition,[12]; at 11.0 µM,-60% (inactive)
same,growth inhibition,[12]; at 33.0 µM,61% (inactive)
same,growth inhibition,[12]; at 100.0 µM,97% (active)
same,growth inhibition,[13]; at 1.2 µM,-38% (inactive)
same,growth inhibition,[13]; at 3.7 µM,-37% (inactive)
same,growth inhibition,[13]; at 11.0 µM,-45% (inactive)
same,growth inhibition,[13]; at 33.0 µM,-5% (inactive)
same,growth inhibition,[13]; at 100.0 µM,97% (active)
same,growth inhibition,[14]; [17],2% (inactive)
same,growth inhibition,[14]; [18],99% (active)
same,growth inhibition,[14]; at 50.0 µM,38.5% (inactive)
same,growth inhibition,[15]; at 1.2 µM,-19% (inactive)
same,growth inhibition,[15]; at 3.7 µM,-10% (inactive)
same,growth inhibition,[15]; at 11.0 µM,-31% (inactive)
same,growth inhibition,[15]; at 33.0 µM,58% (inactive)
same,growth inhibition,[15]; at 100.0 µM,98% (active)
COc1ccc(C/C=N/Nc2ccc([N+](=O)[O-])cc2)cc1OC,growth inhibition,[1]; at 1.2 µM,8% (inactive)
same,growth inhibition,[1]; at 3.7 µM,12% (inactive)
same,growth inhibition,[1]; at 11.0 µM,18% (inactive)
same,growth inhibition,[1]; at 33.0 µM,39% (inactive)
same,growth inhibition,[1]; at 100.0 µM,42% (inactive)
same,growth inhibition,[2]; at 1.2 µM,4% (inactive)
same,growth inhibition,[2]; at 3.7 µM,2% (inactive)
same,growth inhibition,[2]; at 11.0 µM,5% (inactive)
same,growth inhibition,[2]; at 33.0 µM,-1% (inactive)
same,growth inhibition,[2]; at 100.0 µM,2% (inactive)
same,growth inhibition,[3]; at 1.2 µM,15% (inactive)
same,growth inhibition,[3]; at 3.7 µM,29% (inactive)
same,growth inhibition,[3]; at 11.0 µM,33% (inactive)
same,growth inhibition,[3]; at 33.0 µM,35% (inactive)
same,growth inhibition,[3]; at 100.0 µM,51% (inactive)
same,growth inhibition,[5]; at 1.2 µM,27% (inactive)
same,growth inhibition,[5]; at 3.7 µM,36% (inactive)
same,growth inhibition,[5]; [17],9% (inactive)
same,growth inhibition,[5]; at 11.0 µM,28% (inactive)
same,growth inhibition,[5]; at 33.0 µM,56% (inactive)
same,growth inhibition,[5]; [18],97% (active)
same,growth inhibition,[5]; at 50.0 µM,98.1% (active)
same,growth inhibition,[5]; at 100.0 µM,66% (inactive)
same,growth inhibition,[6]; at 1.2 µM,1% (inactive)
same,growth inhibition,[6]; at 3.7 µM,3% (inactive)
same,growth inhibition,[6]; [17],16% (inactive)
same,growth inhibition,[6]; at 11.0 µM,4% (inactive)
same,growth inhibition,[6]; at 33.0 µM,1% (inactive)
same,growth inhibition,[6]; [18],98% (active)
same,growth inhibition,[6]; at 50.0 µM,97.3% (active)
same,growth inhibition,[6]; at 100.0 µM,6% (inactive)
same,growth inhibition,[7]; at 1.2 µM,3% (inactive)
same,growth inhibition,[7]; at 3.7 µM,12% (inactive)
same,growth inhibition,[7]; at 11.0 µM,23% (inactive)
same,growth inhibition,[7]; at 33.0 µM,25% (inactive)
same,growth inhibition,[7]; at 100.0 µM,30% (inactive)
same,growth inhibition,[16]; [17],9% (inactive)
same,growth inhibition,[16]; [18],97% (active)
same,growth inhibition,[16]; at 50.0 µM,97.5% (active)
same,growth inhibition,[9]; [17],-3% (inactive)
same,growth inhibition,[9]; [18],89% (active)
same,growth inhibition,[9]; at 50.0 µM,54.4% (inactive)
same,growth inhibition,[10]; at 1.2 µM,3% (inactive)
same,growth inhibition,[10]; at 3.7 µM,2% (inactive)
same,growth inhibition,[10]; [17],12% (inactive)
same,growth inhibition,[10]; at 11.0 µM,8% (inactive)
same,growth inhibition,[10]; at 33.0 µM,13% (inactive)
same,growth inhibition,[10]; [18],97% (active)
same,growth inhibition,[10]; at 50.0 µM,98.2% (active)
same,growth inhibition,[10]; at 100.0 µM,23% (inactive)
same,growth inhibition,[11]; at 1.2 µM,-2% (inactive)
same,growth inhibition,[11]; at 3.7 µM,-1% (inactive)
same,growth inhibition,[11]; at 11.0 µM,5% (inactive)
same,growth inhibition,[11]; at 33.0 µM,5% (inactive)
same,growth inhibition,[11]; at 100.0 µM,-3% (inactive)
same,growth inhibition,[12]; at 1.2 µM,-1% (inactive)
same,growth inhibition,[12]; at 3.7 µM,6% (inactive)
same,growth inhibition,[12]; at 11.0 µM,9% (inactive)
same,growth inhibition,[12]; at 33.0 µM,11% (inactive)
same,growth inhibition,[12]; at 100.0 µM,31% (inactive)
same,growth inhibition,[13]; at 1.2 µM,-17% (inactive)
same,growth inhibition,[13]; at 3.7 µM,-24% (inactive)
same,growth inhibition,[13]; at 11.0 µM,-8% (inactive)
same,growth inhibition,[13]; at 33.0 µM,48% (inactive)
same,growth inhibition,[13]; at 100.0 µM,73% (active)
same,growth inhibition,[14]; [17],7% (inactive)
same,growth inhibition,[14]; [18],98% (active)
same,growth inhibition,[14]; at 50.0 µM,97.8% (active)
same,growth inhibition,[15]; at 1.2 µM,15% (inactive)
same,growth inhibition,[15]; at 3.7 µM,43% (inactive)
same,growth inhibition,[15]; at 11.0 µM,26% (inactive)
same,growth inhibition,[15]; at 33.0 µM,20% (inactive)
same,growth inhibition,[15]; at 100.0 µM,56% (inactive)
